Measurements as given in PubChem BioAssay (NCATS).
Records with an inconclusive call do not appear. Unmarked numbers belong to inactive results. Calls follow the shape of the dose curve; as a rule, active = well fitted cell-killing curve with a large enough effect; inconclusive = small, poorly fitted or top-dose-only effect; inactive = flat fitted curve, though single readings scatter.

assay: MultiTox-Fluor Cytotoxicity Assay - LYMP1-001 - Live Cells (AID 947); settings: LYMP1-001 lymphoblastoid cells, live-cell protease fluorescence viability; series mostly up to 92.2 µM; activity change, negative = cytotoxicity: at the top concentration;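 also: 0% = DMSO only and full inhibition = tetraoctylammonium bromide control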
Description: NIH Chemical Genomics Center [NCGC]
NIH Molecular Libraries Screening Centers Network [MLSCN]
National Institutes of Environmental Health Sciences [NIEHS]
National Toxicology Program [NTP]
We have developed a 1536-well cell-based assay for quantitative high throughput screening (qHTS) against a number of cell lines to determine in vitro cytotoxicity of small molecules. This particular assay uses a human lymphoblastoid cell line (LYMP1-001) purchased from Coriell Institute.
NCGC Assay Protocol Summary:
The MultiTox-Fluor Cytotoxicity Assay (Promega) is a homogeneous method to simultaneously measure the relative number of live and dead cells in culture by detecting changes in cell membrane integrity. There are two fluorogenic peptide substrates in the assay reagent. Viable cells are determined when the cell-permeant substrate (GF-AFC) enters the cell and is cleaved by protease from live cells resulting in liberated fluorophore. This live-cell protease activity restricted to viable cells is proportional to cell number. The dead cells are determined by using fluorogenic cell-impermeant peptide substrate (bis-AAF-R110) which cleaved by dead cell proteases leaking from damaged cell membrane.
Using the MultiTox-Fluor Cytotoxicity Assay, the relative number of live cells was measured in the lymphoblastoid cell line with complete culture medium following compound treatment for 16 hours. The assay was performed in opaque black Kalypsys 1536-well plates. In the screen, tetraoctylammonium bromide was used as positive control. Library compounds were measured for their ability to cause acute toxicity in the cell line, as reflected by a decrease in live cell protease activity, in a concentration-dependent manner. […] AC50 values were determined from concentration-response data modeled with the standard Hill equation.
qHTS protocol for MultiTox-Fluor Cytotoxicity assay
[Step] [Parameter] [Value] [Description]
1. Reagent; 5 uL; 2500 lymphoblastoid cells/well
2. Time; 5 hr; 37 C incubation
4. Controls; 23 nL; Tetraoctylammonium bromide 6.4pM to 92 uM
5. Time; 16 hr; 37 C incubation
6. Reagent; 5 uL; MuliTox-Fluor Assay reagent
7. Time; 60 min; Room Temperature
8. Detection; live-cell fluorescence (Ex/Em=405/510); EnVision plate reader
Keywords: cell viability, cytotoxicity, lymphoblastoid cell line, fluorescence, NTPHTS, NTPHTS_NCGC, NIEHS, EPA, DSSTox, MLSMR, MLSCN, NIH Roadmap, qHTS, NCGC

Row | SMILES | activity change, negative = cytotoxicity [%]
1 | O=[N+]([O-])c1ccc(Cl)c(Cl)c1Cl | -23.7
2 | Nc1ccc(-c2ccc(N)cc2)cc1 | -1.38
3 | N#CCCCCC#N | -12
4 | O=[N+]([O-])c1cc(Cl)c(Cl)c(Cl)c1 | -34.5
5 | Cc1ccc2c(c1N)C(=O)c1ccccc1C2=O | 7.92
6 | Oc1cccc(Cl)c1Cl | -23.2
7 | Cc1cnc[nH]1 | 11.8
8 | Cc1ccc(N)cc1C | -19.9
9 | COc1cc(-c2ccc(N)c(OC)c2)ccc1N | 16.4
10 | Cc1cc(N=Nc2ccccc2C)ccc1N | -34.6
11 | ClCCOCCCl | -0.971
12 | CC(C)Br | 3.93
13 | N#C/C=C/C#N | 14.5
14 | COC(=O)Nc1cccc(OC(=O)Nc2cccc(C)c2)c1 | -9.74
15 | c1ccc2c(c1)CCNC2 | -14.6
16 | Cc1ccccc1[N+](=O)[O-] | 7.58
17 | Cc1cc(Cl)ccc1O | -14.6
18 | COc1c(C(C)(C)C)cc([N+](=O)[O-])c(C)c1[N+](=O)[O-] | -24.9
19 | Oc1ccc(Cl)c(Cl)c1 | 13.4
20 | CCCC[N+](=O)[O-] | 3.89

Row | SMILES | activity change, negative = cytotoxicity [%]
21 | CCN(CC)N=O | -17
22 | ClC(Cl)C(Cl)Cl | 6.55
23 | CC[N+](=O)[O-] | -2.77
24 | CC(C)OS(C)(=O)=O | 7.22
25 | ClC(Cl)(Cl)C(Cl)(Cl)Cl | 3.48
26 | CCCCCCCCCCCCCl | 6.65
27 | CCN(CC)CCO | -6.72
28 | Brc1ccc(Oc2ccc(Br)cc2Br)c(Br)c1 | 12.4
29 | ClCC(Cl)CCl | -3.89
30 | O=S(=O)(Cl)c1ccccc1 | 11.1
31 | Oc1cccc(Cl)c1 | 6.77
32 | Clc1ccc(Cl)c(Cl)c1 | -0.643
33 | CCOS(C)(=O)=O | -23.8
34 | CC(C)(Cl)[N+](=O)[O-] | 14.3
35 | Nc1cc(Cl)ccc1Cl | 9.51
36 | Nc1ncc([N+](=O)[O-])s1 | -6.41
37 | FC(Cl)(Cl)Cl | -7.25
38 | O=[N+]([O-])c1c(Cl)c(Cl)c(Cl)c(Cl)c1Cl | -13
39 | Cc1ccc(N)cc1Cl | -15.5
40 | Cl/C=C\Cl | 1.51
